# Measured values published in PubChem BioAssay (EPA / NIEHS).
# Values joined by “and” are separate entries in the source; they are usually repeats but may differ in a detail not shown here. Identical values can stand only once. Results filed as inconclusive are left out. More than one record can exist for a structure, and the calls need not agree. Active and inactive are the calls of the source. Rule for the calls, unless noted: active = hit-call score of the fitted dose curve at least 0.9, where 1 is the maximum; inactive = score below 0.9.
# Columns and labels:
# [1] = molecular target: Estrogen receptor (Homo sapiens) (UniProt P03372); experiment: CCTE_Deisenroth_AIME_384WELL_LUC_Inactive: CCTE's 384-well Estrogen Receptor Transactivation Assay without AIME metabolic competence (ERTA luciferase; metabolism negative), Deisenroth Lab (AID 2284038; active = hit-call score of the fitted dose curve at least 0.9, where 1 is the maximum;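 note: hits raise estrogen receptor luciferase signal so potencies reflect agonists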)
# Summary of the method: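 Metabolism-negative mode: chemicals (10-point, 0.002–200 uM) held 2 h with alginate-water microspheres, then conditioned medium applied to VM7Luc4E2 cells for 24 h. Luciferase induction referenced to 17beta-estradiol.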
# [2] = CCTE_Deisenroth_AIME_384WELL_CTox_Inactive: Cytotoxicity Assessment (CTOX) in CCTE's 384-well Estrogen Receptor Transactivation Assay without AIME metabolic competence (metabolism negative), Deisenroth Lab (AID 2284039; active = hit-call score of the fitted dose curve at least 0.9, where 1 is the maximum;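 note: cell viability via live-cell protease substrate cleaved to fluorescent probe; cells exposed 24 h to medium preincubated 2 h with alginate-water beads without S9; loss of fluorescence signal means loss of viability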)
# Summary of the method: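 VM7Luc4E2 human breast cells received conditioned medium from a 2 h incubation of chemical with alginate-water microspheres (no S9), then were exposed 24 h. Viability was read as protease-substrate cleavage to a fluorescent probe; loss of signal was fitted bidirectionally over 0.002–200 uM.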
# [3] = molecular target: Estrogen receptor (Homo sapiens) (UniProt P03372); experiment: CCTE_Deisenroth_AIME_384WELL_LUC_Shift: CCTE's 384-well Estrogen Receptor Transactivation Assay with AIME metabolic competence data shift (ERTA luciferase; difference in metabolism positive and negative), Deisenroth Lab (AID 2284041);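 note: shift is response with S9 minus without S9 so positive means metabolism raised ER signal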
# Summary of the method: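 Here, parent compounds undergo 2 h phase I metabolism by PB/BNF-induced rat S9 before 24 h transactivation in VM7Luc4E2 cells; the curve models S9-positive minus S9-negative response over a 10-point series.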
# [4] = CCTE_Shafer_MEA_dev_active_electrodes_number: CCTE's Neural Network Formation Assay for Number of Active Electrodes, Shafer Lab (AID 2284040; active = hit-call score of the fitted dose curve at least 0.9, where 1 is the maximum;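 for AC50: potency for loss of active electrodes versus DMSO so lower counts are hits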)
# Summary of the method: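 Primary rat cortical neurons on 16-electrode MEA wells, exposed from day 0 through day 12 with compound renewed at DIV 5 and 9 feeds. Active electrodes (mean firing ≥5 spikes/min) counted at DIV 5, 7, 9, 12; trapezoidal AUC across days, loss-of-signal versus DMSO.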
# [5] = CCTE_Shafer_MEA_dev_burst_rate: CCTE's Neural Network Formation Assay for Burst Rate, Shafer Lab (AID 2284042);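 for AC50: potency for loss of burst rate below DMSO control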
# Summary of the method: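 Rat primary cortical cultures on PEI/laminin MEA; compound from plating, re-dosed at DIV 5, 9 media change. Single-electrode bursts/recording length, well mean of active electrodes; AUC over DIV 5–12 recordings; loss-of-signal vs DMSO.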
# [6] = CCTE_Shafer_MEA_dev_per_burst_interspike_interval: CCTE's Neural Network Formation Assay for Burst Interspike Interval, Shafer Lab (AID 2284044);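 note: mean spike spacing inside bursts as AUC over recordings on days 5 7 9 12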;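 for AC50: potency for a decrease of within-burst interspike interval below DMSO level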
# Summary of the method: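 Primary rat cortical neurons on 48-well MEA plates, exposed from day 0 through day 12, treatment renewed at DIV 5 and 9. Within-burst interspike interval recorded days 5, 7, 9, 12, well-averaged, summarised as AUC; negative fit versus DMSO.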
# [7] = CCTE_Shafer_MEA_dev_burst_duration_mean: CCTE's Neural Network Formation Assay for Mean Burst Duration, Shafer Lab (AID 2284045);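 for AC50: curve fitted for loss meaning shorter burst duration than DMSO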
# Summary of the method: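 Primary rat cortical neurons on PEI-coated 16-electrode MEA wells, exposed from plating through day 12 with compound renewed at DIV 5 and 9; spontaneous activity recorded days 5, 7, 9, 12. Well-mean burst duration collapsed as trapezoidal AUC, fitted for loss versus DMSO.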
# [8] = CCTE_Shafer_MEA_dev_interburst_interval_mean: CCTE's Neural Network Formation Assay for Mean Interburst Interval, Shafer Lab (AID 2284046);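 note: well-mean interburst interval of bursting electrodes as AUC over four recording days; curve fitted for decrease in interburst interval relative to DMSO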
# Summary of the method: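 Rat cortical neurons, 1.5 x 10^5 cells/well, 48-well MEA; compound from day 0 through DIV 12, media and treatment renewed DIV 5/9. Recordings DIV 5, 7, 9, 12; well-mean interburst interval → trapezoidal AUC, loss direction vs DMSO.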
# [9] = CCTE_Shafer_MEA_dev_inter_network_spike_interval_mean: CCTE's Neural Network Formation Assay for Mean Inter-network Spike Interval, Shafer Lab (AID 2284047);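 for AC50: potency for a decrease in mean inter-network spike interval below DMSO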
# Summary of the method: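 Primary rat cortical neurons on PEI-coated 48-well MEAs (16 electrodes/well) were exposed from plating day 0 to DIV 12, with dosing renewed at DIV 5 and 9. Recordings at DIV 5, 7, 9, 12 were collapsed by trapezoidal AUC, loss-of-signal fit vs DMSO.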
# [10] = CCTE_Shafer_MEA_dev_network_spike_number: CCTE's Neural Network Formation Assay for Number of Network Spikes, Shafer Lab (AID 2284048);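 note: synchronized bursts across electrodes counted on days 5 7 9 12 and integrated as AUC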;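 for AC50: fit as a loss of signal meaning fewer network spikes than DMSO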
# Summary of the method: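 Primary rat cortical neurons were seeded at 1.5 x 10^5 cells/well on PEI-coated 16-electrode MEA wells with laminin, exposed from plating day 0, compound renewed at DIV 5 and 9. Network spikes were recorded on days 5, 7, 9, 12 and summarized as trapezoidal AUC versus DMSO.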
# Chain of Estrogen receptor (Homo sapiens) (P03372 whole entry, looked up): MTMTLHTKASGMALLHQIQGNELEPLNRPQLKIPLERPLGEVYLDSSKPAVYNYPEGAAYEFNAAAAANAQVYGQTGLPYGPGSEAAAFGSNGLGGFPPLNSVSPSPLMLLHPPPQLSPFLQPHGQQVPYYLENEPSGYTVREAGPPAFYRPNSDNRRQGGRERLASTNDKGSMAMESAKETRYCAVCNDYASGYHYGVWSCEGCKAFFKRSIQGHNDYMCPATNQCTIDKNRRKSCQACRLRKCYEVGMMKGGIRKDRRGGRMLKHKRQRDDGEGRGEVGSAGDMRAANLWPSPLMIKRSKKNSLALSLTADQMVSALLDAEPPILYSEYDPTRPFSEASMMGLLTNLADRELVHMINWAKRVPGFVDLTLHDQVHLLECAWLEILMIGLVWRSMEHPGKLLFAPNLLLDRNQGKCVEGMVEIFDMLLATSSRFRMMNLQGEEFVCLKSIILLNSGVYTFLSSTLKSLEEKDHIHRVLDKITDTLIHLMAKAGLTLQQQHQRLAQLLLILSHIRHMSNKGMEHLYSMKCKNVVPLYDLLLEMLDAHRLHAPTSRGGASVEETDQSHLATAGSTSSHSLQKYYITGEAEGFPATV
smiles,measurement,setting,value
COCCOCCO,outcome,[1],inactive
same,outcome,[2],inactive
same,outcome,[3],inactive
CCOS(=O)(=O)OCC,outcome,[1],inactive
same,outcome,[2],inactive
same,outcome,[3],inactive
CCCCN(CCCC)SN(C)C(=O)Oc1cccc2c1OC(C)(C)C2,outcome,[1],inactive
same,outcome,[2],inactive
same,outcome,[3],inactive
CCOC(=O)c1ccccc1C(=O)OCC,outcome,[1],inactive
same,outcome,[2],inactive
same,AC50,[3],45.2 µM (active)
Nc1ccc(Cl)cc1,outcome,[1],inactive
same,outcome,[2],inactive
same,outcome,[3],inactive
[N-]=[N+]=[N-],outcome,[1],inactive
same,outcome,[3],inactive
CCCN(CCC)c1c([N+](=O)[O-])cc(C(C)C)cc1[N+](=O)[O-],outcome,[1],inactive
same,outcome,[2],inactive
same,outcome,[3],inactive
CCCCN(CC)C(=O)SCCC,outcome,[1],inactive
same,outcome,[2],inactive
same,outcome,[3],inactive
ClC(Cl)c1ccccc1,outcome,[1],inactive
same,outcome,[2],inactive
same,outcome,[3],inactive
COC(N)=O,outcome,[1],inactive
same,outcome,[3],inactive
CCOP(=S)(Oc1ccc([N+](=O)[O-])cc1)c1ccccc1 (stereo not drawn),AC50,[1],15.5 µM (active)
same,outcome,[2],inactive
same,outcome,[3],inactive
c1nc[nH]n1,outcome,[1],inactive
same,outcome,[2],inactive
same,outcome,[3],inactive
Nc1cc2c3c(c1)C(c1ccccc1)=N[C@@H](NC(=O)c1cccnc1)C(=O)N3CC2,outcome,[1],inactive
same,AC50,[3],39.4 µM (active)
CCCCN(CCCC)N=O,AC50,[1],85.5 µM (active)
same,outcome,[2],inactive
same,AC50,[3],77.6 µM (active)
OCC1CO1 (stereo not drawn),outcome,[1],inactive
same,outcome,[2],inactive
same,outcome,[3],inactive
c1ccc(OP(Oc2ccccc2)Oc2ccccc2)cc1,AC50,[1],75.4 µM (active)
same,outcome,[2],inactive
same,outcome,[4],inactive
same,AC50,[3],60.5 µM (active)
same,outcome,[5],inactive
same,outcome,[6],inactive
same,outcome,[7],inactive
same,outcome,[8],inactive
same,outcome,[9],inactive
same,outcome,[10],inactive
Nc1ccc2ccccc2c1,outcome,[1],inactive
same,outcome,[2],inactive
same,outcome,[3],inactive
CCCCC(CC)COP(=O)(Oc1ccccc1)Oc1ccccc1 (stereo not drawn),outcome,[1],inactive
same,outcome,[2],inactive
same,outcome,[4],inactive
same,outcome,[3],inactive
same,outcome,[5],inactive
same,outcome,[6],inactive
same,outcome,[7],inactive
same,outcome,[8],inactive
same,outcome,[9],inactive
same,outcome,[10],inactive
CCCCc1ccc(O)cc1,AC50,[1],20.2 µM (active)
same,outcome,[2],inactive
same,outcome,[3],inactive
O=C(O)CF,outcome,[1],inactive
same,outcome,[2],inactive
same,outcome,[3],inactive
CCCCc1ccccc1,outcome,[1],inactive
same,outcome,[2],inactive
same,outcome,[3],inactive
CCC(C)(C)c1ccc(O)cc1,AC50,[1],1.52 µM (active)
same,AC50,[3],0.0296 µM (active)
CCN(CC)c1ccccc1,outcome,[1],inactive
same,outcome,[2],inactive
same,outcome,[3],inactive
c1ccc2c(c1)Nc1ccccc1S2,AC50,[1],27.7 µM (active)
same,outcome,[2],inactive
same,outcome,[3],inactive
O=[N+]([O-])c1ccccc1,outcome,[1],inactive
same,outcome,[2],inactive
same,outcome,[3],inactive
Cc1cccc(N)c1,outcome,[1],inactive
same,outcome,[2],inactive
same,outcome,[3],inactive
OCC(F)(F)OC(F)(F)C(F)(F)OC(F)(F)CO,outcome,[4],inactive
same,outcome,[5],inactive
same,outcome,[6],inactive
same,outcome,[7],inactive
same,outcome,[8],inactive
same,outcome,[9],inactive
same,outcome,[10],inactive
CCCCOCCOP(=O)(OCCOCCCC)OCCOCCCC,outcome,[3],inactive
O=C(O)C=CC(F)(C(F)(F)F)C(F)(F)F,outcome,[5],inactive
same,outcome,[6],inactive
same,outcome,[7],inactive
same,outcome,[8],inactive
same,outcome,[9],inactive
same,outcome,[10],inactive
CCOc1ccc(C(C)(C)COCc2cccc(Oc3ccccc3)c2)cc1,AC50,[4],10 µM (active)
same,outcome,[5],inactive
same,AC50,[6],14 µM (active)
same,outcome,[7],inactive
same,AC50,[8],18 µM (active)
same,outcome,[9],inactive
same,outcome,[10],inactive
ClC1=C(Cl)C2(Cl)C3C(Cl)C(Cl)CC3C1(Cl)C2(Cl)Cl (stereo not drawn),AC50,[4],5.54 µM (active)
same,AC50,[5],7.48 µM (active)
same,AC50,[6],3.93 µM (active)
same,outcome,[7],inactive
same,AC50,[8],7.68 µM (active)
same,outcome,[9],inactive
same,AC50,[10],1980 nM (active)
OCC(F)(F)OC(F)(F)C(F)(F)OC(F)(F)C(F)(F)OC(F)(F)CO,outcome,[4],inactive
same,outcome,[5],inactive
same,outcome,[6],inactive
same,outcome,[7],inactive
same,outcome,[8],inactive
same,outcome,[9],inactive
same,outcome,[10],inactive
CC(C)(C)OOC(C)(C)C,outcome,[1],inactive
same,outcome,[3],inactive
O=C(O)C(F)(F)OC(F)(F)C(F)(F)OC(F)(F)F,outcome,[4],inactive
same,outcome,[5],inactive
same,outcome,[6],inactive
same,outcome,[7],inactive
same,outcome,[8],inactive
same,outcome,[9],inactive
same,outcome,[10],inactive
O=C(O)C(F)(F)OC(F)(F)C(F)(F)OC(F)(F)C(=O)O,outcome,[4],inactive
same,outcome,[5],inactive
same,outcome,[6],inactive
same,outcome,[7],inactive
same,outcome,[8],inactive
same,outcome,[9],inactive
same,outcome,[10],inactive
CO/N=C(/C(=O)OC)c1ccccc1COc1ccccc1C,AC50,[4],0.857 µM (active)
same,AC50,[5],0.403 µM (active)
same,AC50,[6],2.25 µM (active)
same,AC50,[7],0.863 µM (active)
same,AC50,[8],0.939 µM (active)
same,AC50,[9],712 nM (active)
same,AC50,[10],474 nM (active)
O=c1ssc(Cl)c1Cl,outcome,[1],inactive
same,outcome,[3],inactive
OCC(F)(F)OC(F)(F)C(F)(F)OC(F)(F)C(F)(F)OC(F)(F)F,outcome,[4],inactive
same,outcome,[5],inactive
same,outcome,[6],inactive
same,outcome,[7],inactive
same,outcome,[8],inactive
same,outcome,[9],inactive
same,outcome,[10],inactive
c1cc2c3c(cccc3c1)CC2,outcome,[4],inactive
same,outcome,[5],inactive
same,outcome,[6],inactive
same,outcome,[7],inactive
same,outcome,[8],inactive
same,outcome,[9],inactive
same,outcome,[10],inactive
CC(Cl)(Cl)C(=O)O,outcome,[1],inactive
same,outcome,[3],inactive
CCCCOCC1CO1 (stereo not drawn),AC50,[1],19.9 µM (active)
same,AC50,[3],8.76 µM (active)
C=CC(=O)OCC(F)(F)C(F)F,AC50,[4],4.45 µM (active)
same,outcome,[5],inactive
same,AC50,[6],2.98 µM (active)
same,AC50,[7],8.76 µM (active)
same,AC50,[8],8.7 µM (active)
same,outcome,[9],inactive
same,outcome,[10],inactive
O=C(O)C(F)(OC(F)(F)C(F)(F)C(F)(F)F)C(F)(F)F (stereo not drawn),outcome,[4],inactive
same,AC50,[5],11.7 µM (active)
same,outcome,[5],inactive
same,outcome,[6],inactive
same,outcome,[7],inactive
same,outcome,[8],inactive
same,outcome,[9],inactive
same,AC50,[10],402 nM (active)
same,outcome,[10],inactive
CCCCC(CC)COC(=O)c1c(Br)c(Br)c(Br)c(Br)c1C(=O)OCC(CC)CCCC (stereo not drawn),outcome,[4],inactive
same,outcome,[5],inactive
same,outcome,[6],inactive
same,outcome,[7],inactive
same,outcome,[8],inactive
same,outcome,[9],inactive
same,outcome,[10],inactive
O=P1(N(CCCl)CCCl)NCCCO1 (stereo not drawn),outcome,[4],inactive
same,outcome,[5],inactive
same,outcome,[6],inactive
same,outcome,[7],inactive
same,outcome,[8],inactive
same,outcome,[9],inactive
same,outcome,[10],inactive
O=C(O)C1C(C(=O)O)C2(Cl)C(Cl)=C(Cl)C1(Cl)C2(Cl)Cl (stereo not drawn),outcome,[5],inactive
same,outcome,[6],inactive
same,outcome,[7],inactive
same,outcome,[8],inactive
same,outcome,[9],inactive
same,outcome,[10],inactive
O=S(=O)(c1ccc(O)cc1)c1ccc(O)cc1,outcome,[4],inactive
same,outcome,[5],inactive
same,outcome,[6],inactive
same,outcome,[7],inactive
same,outcome,[8],inactive
same,outcome,[9],inactive
same,outcome,[10],inactive
CCC1(c2ccccc2)C(=O)N=C(O)NC1=O (stereo not drawn),outcome,[4],inactive
same,outcome,[5],inactive
same,outcome,[6],inactive
same,outcome,[7],inactive
same,outcome,[8],inactive
same,outcome,[9],inactive
same,outcome,[10],inactive
CC(O)C(F)(F)C(F)(F)F (stereo not drawn),outcome,[4],inactive
same,outcome,[5],inactive
same,outcome,[6],inactive
same,outcome,[7],inactive
same,outcome,[8],inactive
same,outcome,[9],inactive
same,outcome,[10],inactive
O=C(O)C(F)(F)C(F)(F)C(=O)O,outcome,[4],inactive
same,outcome,[5],inactive
same,outcome,[6],inactive
same,outcome,[7],inactive
same,outcome,[8],inactive
same,outcome,[9],inactive
same,outcome,[10],inactive
CC(C)(C)c1ccccc1OP(=O)(Oc1ccccc1)Oc1ccccc1,AC50,[4],24.3 µM (active)
same,outcome,[4],inactive
same,outcome,[5],inactive
same,outcome,[6],inactive
same,outcome,[7],inactive
same,outcome,[8],inactive
same,outcome,[9],inactive
same,outcome,[10],inactive
O=P(Oc1ccccc1)(Oc1ccccc1)Oc1ccccc1,outcome,[4],inactive
same,outcome,[5],inactive
same,outcome,[6],inactive
same,outcome,[7],inactive
same,outcome,[8],inactive
same,outcome,[9],inactive
same,outcome,[10],inactive
CCOP(=S)(OCC)SCSCC,AC50,[4],81.3 µM (active) and 23.2 µM (active)
same,outcome,[5],inactive
same,outcome,[6],inactive
same,outcome,[7],inactive
same,AC50,[8],50 µM (active)
same,outcome,[8],inactive
same,outcome,[9],inactive
same,outcome,[10],inactive
